# Laboratory results: ChEMBL document CHEMBL3433997, “St. Jude Leishmania screening dataset” (2016)
# Experiments:
# Format in all cases: functional
# [1] = biological target: Solute carrier family 2, facilitated glucose transporter member 1 (Homo sapiens) (UniProt P11166); assay: ST_JUDE_LEISH: Cytotoxicity at 2uM final concentration against transgenic Leishmania Mexicana promastigotes LmGLUT1 that are glucose transport deficient and complemented with the human glucose transporter GLUT1. Activity is measured by DNA content using SYBR green in vitro
# [2] = biological target: Hexose transporter 1 (Plasmodium falciparum) (UniProt O97467); assay: ST_JUDE_LEISH: Cytotoxicity at 2uM final concentration against transgenic Leishmania Mexicana promastigotes LmPfHT that are glucose transport deficient and complemented with the Plasmodium falciparum hexose transporter. Activity is measured by DNA content using SYBR green in vitro
# [3] = biological target: Glucose transporter (Leishmania mexicana) (UniProt O61059); assay: ST_JUDE_LEISH: Cytotoxicity at 2uM final concentration against transgenic Leishmania Mexicana promastigotes LmGT2 that are glucose transport deficient and complemented with the L. Mexicana glucose transporter 2. Activity is measured by DNA content using SYBR green in vitro
# Sequence of Solute carrier family 2, facilitated glucose transporter member 1 (Homo sapiens) (P11166 whole entry): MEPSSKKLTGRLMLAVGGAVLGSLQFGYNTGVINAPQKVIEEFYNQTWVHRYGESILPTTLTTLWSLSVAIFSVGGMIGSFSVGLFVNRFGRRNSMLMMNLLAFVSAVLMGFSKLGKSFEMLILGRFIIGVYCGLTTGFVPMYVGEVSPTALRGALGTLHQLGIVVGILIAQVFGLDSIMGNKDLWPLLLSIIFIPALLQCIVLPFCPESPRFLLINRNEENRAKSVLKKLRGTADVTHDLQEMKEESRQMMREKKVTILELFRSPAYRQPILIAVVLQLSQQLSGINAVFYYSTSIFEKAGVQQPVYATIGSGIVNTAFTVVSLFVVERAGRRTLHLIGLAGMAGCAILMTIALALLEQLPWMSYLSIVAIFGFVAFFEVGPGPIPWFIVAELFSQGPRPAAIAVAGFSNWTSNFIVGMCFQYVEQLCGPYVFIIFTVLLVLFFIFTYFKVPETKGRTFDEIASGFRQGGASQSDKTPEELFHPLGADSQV
Structure (SMILES),inhibition [1],inhibition [2],inhibition [3]
COc1cc2nc(NCC3CCN(c4nc(N)c5cc(OC)c(OC)cc5n4)CC3)nc(N)c2cc1OC,3.62%,2.73%,3.28%
O=C(/C=C/c1cc(C(F)(F)F)ccc1F)NCCCCCN1CCC(c2c[nH]c3ccccc23)CC1,0.77%,1.47%,0.28%
COc1ccc(C(=O)C2CCN(CCCCNC(=O)c3ccc(NC(=O)c4ccc(Cl)cc4)cc3)CC2)c(OC)c1,2.37%,2.82%,1.53%
CCCCCCc1c(C)nc2cc(OC)ccc2c1O,3.2%,5.49%,2.87%
CN1CCc2ccc(NC(=O)Nc3ccc(Cl)c(Cl)c3)cc2C1,4.69%,3.67%,3.54%
COc1cccc(Nc2nccc(-c3c(-c4cccc(NC(=O)c5c(F)cccc5F)c4)nn4ccccc34)n2)c1,5%,13.3%,5.92%
CCN(CC)C(=O)c1cccc(C=Cc2ccc(-c3c(C)[nH]c(C)c(Cl)c3=O)cc2)c1,2.65%,2.83%,1.56%
CCN(CC)CCCC(C)N=c1cc(C=Cc2ccc([N+](=O)[O-])cc2)[nH]c2ccc(OC)cc12 (configuration not stated),2.45%,5.16%,2.98%
Cc1c(CNCCCNc2cc(=O)c3ccccc3[nH]2)sc(C(F)=C(F)F)c1Br,6.84%,5.03%,5.8%
CCN(CC)CCCN(CCCN(CC)CC)c1cc(C)nc(Nc2ccc(Cl)cc2)n1,2.61%,0.88%,0.26%
CC(=O)OC[C@H]1O[C@@H](C#Cc2ccccc2)[C@H](OC(C)=O)[C@@H](OC(C)=O)[C@@H]1OC(C)=O,1.22%,2.07%,0.66%
CN1CCc2cc(CN3CC4(C)CC3CC(C)(C)C4)c(O)cc2C(c2ccccc2)C1 (configuration not stated),0.04%,-0.55%,-0.09%
Cc1cc2nc(-c3ccc(C(=O)NC4CCN(Cc5ccccc5)CC4)s3)[nH]c2cc1C,2.92%,2.77%,2.98%
CC1(C)NC(N)=NC(=N)N1OCCCCCOc1ccccc1,0.42%,0.8%,1.28%
Cc1cccc2nc(-c3ccc(-c4cccc(C(=O)NCCc5cn(C)cn5)c4)s3)[nH]c12,1.8%,1.96%,1%
COc1ccc(N2C(=O)c3c(c4ccccc4n3C)C2c2ccccc2O)cc1 (configuration not stated),6.27%,4.4%,5.53%
Cc1cc(F)ccc1Nc1nc(N(C)c2ccccc2)c2cccc(OCCO)c2n1,13.7%,11.2%,4.48%
CN(CCN)Cc1cccc(-c2cccc(-c3nc4cc(C(F)(F)F)ccc4[nH]3)c2)c1,2.68%,2.47%,3.72%
CC(=O)Oc1cc(C)ccc1C1CCN(CCCCNC(=O)c2ccc(NC(=O)c3ccc(Cl)cc3)cc2)CC1,1.6%,1.07%,1.52%
